# Screening data as filed in PubChem BioAssay.
# TDP1 block: inhibitors of human tyrosyl-DNA phosphodiesterase TDP1; recombinant TDP1, AlphaScreen DNA substrate cleavage; 0.28% of 350,000 active; Q9NUW8; Potency, µM (titrated, usually from 130 µM), for inactives: at the top dose activity change, negative = inhibition, most hits filed as inhibitors; further: nearly all actives have a fitted effect of over 40% in size
#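 AlphaScreen read-out: signal falls as enzyme removes the 3' tyrosine-FITC from a 5'-biotinylated DNA oligo (15 nM, 5 min, RT). Enzyme was E. coli-made recombinant Tdp1 at 1 nM, exposed to compound for 15 min beforehand; beads 10 ug/ml, 10 min.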
# DT40 TDP1 no CPT: qHTS for Inhibitors of human tyrosyl-DNA phosphodiesterase 1 (TDP1): qHTS in cells in absence of CPT; AID 686978, 2013; DT40 Tdp1-/- hTDP1 cells, no CPT, ATP luminescence, 48 h; Potency, µM (doses to about 46.2 µM), for inactives: at the highest dose activity change, negative = growth inhibition, most hits filed as inhibitors; 15% of 420,000 active; further: nearly all actives have a fitted effect of over 55% in size
#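 Luminescent ATP content (CellTiter-Glo) served as the growth readout. Knockout chicken DT40 cells expressing human TDP1 were exposed to compounds without camptothecin for a minimum 48 hr at 37 °C.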
# RORg inh: inhibitors of mouse ROR gamma transcriptional activity. Potency, µM (highest dose often 53.6 µM), for inactives: at the highest dose activity change, negative = inhibition, most hits filed as inhibitors. P51450. AID 2551. 5.4% of 310,000 active. Drosophila S2 Gal4-RORgamma UAS-luciferase reporter, 20 h; further: nearly all actives have a fitted effect of over 60% in size
# Target sequence (P51450 whole entry, looked up, the tested form may be a part): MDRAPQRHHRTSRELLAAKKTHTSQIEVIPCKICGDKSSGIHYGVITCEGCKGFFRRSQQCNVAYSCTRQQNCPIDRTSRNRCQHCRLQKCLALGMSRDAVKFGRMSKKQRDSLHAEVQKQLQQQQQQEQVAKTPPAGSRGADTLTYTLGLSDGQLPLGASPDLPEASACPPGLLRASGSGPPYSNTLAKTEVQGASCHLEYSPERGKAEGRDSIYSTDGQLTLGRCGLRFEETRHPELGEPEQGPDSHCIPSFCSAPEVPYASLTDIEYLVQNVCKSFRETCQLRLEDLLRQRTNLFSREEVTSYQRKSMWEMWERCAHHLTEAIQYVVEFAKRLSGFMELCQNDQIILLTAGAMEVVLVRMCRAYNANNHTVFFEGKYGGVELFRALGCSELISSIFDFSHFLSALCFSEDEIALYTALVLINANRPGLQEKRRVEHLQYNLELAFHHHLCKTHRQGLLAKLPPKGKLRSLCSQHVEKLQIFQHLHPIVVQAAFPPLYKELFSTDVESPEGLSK
#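 Compounds are pin-transferred onto Drosophila Schneider cells expressing a copper-inducible Gal4–ROR gamma transactivation domain fusion. After 1 hr, copper sulfate is added to 700 uM final; luciferase is read 20 hr later.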
# DT40 TDP1 CPT: DT40-hTDP1 cell growth loss with CPT; chicken DT40 Tdp1-/-;hTDP1 cells + 20 nM CPT, ATP luminescence, 48 h; Potency, µM (doses to about 46.2 µM), without a hit: at the top dose activity change, negative = growth inhibition, actives largely listed as inhibitors; 12% of 420,000 active; AID 686979; further: nearly all actives have a fitted effect of over 55% in size
#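 Chicken DT40 Tdp1-/- cells stably complemented with human TDP1 were seeded at 400 cells/well in medium containing 20 nM camptothecin, exposed to pin-transferred compounds, and grown at 37 °C for at least 48 hr. Viability was read as ATP luminescence.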
# Gal4-VP16 FLuc: counter-screen for ROR gamma inhibitors: Gal4-VP16 reporter; Drosophila S2 Gal4-VP16 UAS-luciferase, luminescence, 20 h; Potency, µM (top dose mostly 53.6 µM), for the others: top-dose activity, negative = inhibition, usual class: inhibitors; 3.5% of 310,000 active;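 further: Gal4-VP16 expression switched on by copper sulfate through the metallothionein promoter; nearly all actives have a fitted effect of over 50% in size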
# An asterisk follows results filed as active; u = inconclusive; x = no result given; [ ] = another dose, or the depositor's remark. Shown are actives, neighbours in structure and some others; about 19% of the full set was active somewhere. The call rests on the fitted dose curve; in most records, active means well fitted curve in the direction sought with a large enough effect; inconclusive means small, poorly fitted or top-dose-only effect, or another doubt; inactive means no such curve, though single readings can be large; an effect the other way counts as inactive or inconclusive. On the % scale 0 is the no-effect control and ±100 the full control effect; potency means the concentration at half of the fitted maximal effect.
SMILES,TDP1 block,DT40 TDP1 no CPT,RORg inh,DT40 TDP1 CPT,Gal4-VP16 FLuc
NC(=O)CSc1nnc(-c2cccnc2)n1CCc1ccccc1,2.0%,-13.9%,-3.6%,-15.3%,-1.5%
COc1cc(C(=O)NC(=S)N(CCc2ccccc2)CCc2ccccc2)cc(OC)c1OC,11.5%,20.6µM*,0.398µM*,23.1µM*,0.794µM*
CCC(CC)c1nnc(NC(=O)C2COc3ccccc3O2)s1 (configuration not stated),5.4%,-21.0%,10µM*,-18.8%,-26.0%
COc1ccc(CNC(=O)Oc2ccccc2)cc1Cl,-2.3%,11.6µM*,6.3%,u,6.5%
O=[N+]([O-])c1cccc2c(S(=O)(=O)N3CCCCC3)cccc12,4.8%,u,89.2%,-19.7%,u
COC(=O)c1[nH]c2cccc(OC)c2c1NC(=O)CCN1CCN(c2ccccc2OC)CC1,2.0%,12.6µM*,-3.6%,10µM*,7.6%
CCN(CC(=O)Nc1ccccc1C(F)(F)F)C(=O)CCc1ccccc1,x,-1.4%,-2.0%,2.4%,3.6%
COc1ccc(/C=C\c2onc(C)c2S(=O)(=O)N2CCC(C(=O)Nc3cccc(C)c3C)CC2)cc1,-4.7%,-13.5%,x,u,x
COc1cc(C)ccc1OCCSc1nnc(-c2ccc(C)cc2)o1,-3.6%,u,x,u,x
CC(C)N1C(=O)N(c2cccc(Cl)c2)C(C)(O)CC1(C)C (configuration not stated),x,-13.3%,7.94µM*,-2.2%,-2.8%
Cc1ccc(NC(=O)Cn2c(=O)n(Cc3ccc4c(c3)OCO4)c(=O)c3oc4ccccc4c32)cc1C,2.6%,-22.8%,x,-24.9%,x
c1ccc2c(c1)[nH]c1c(N3CCOCC3)ncnc12,0.0%,12.6µM*,37.7%,16.4µM*,u
COc1ccc(-c2ccc3oc(-c4ccsc4)c(-c4ccc(OC)cc4)c3c2)cc1,x,-21.5%,x,-21.0%,x
COc1ccc(NC(=O)CCC(=O)c2cccs2)cc1S(=O)(=O)Nc1ccccc1Cl,-2.8%,-27.5%,12.2%,-4.6%,-12.4%
COc1ccc(OC)c(-c2csc(CCn3nc(C)cc3C)n2)c1,6.0%,-14.5%,14.1µM*,-6.3%,4.5%
Cc1ccc2[nH]c3c(=O)n(CC(=O)N4CCCCC4)ncc3c2c1,0.0%,17.4%,x,-16.1%,x
CCCCN(C(=O)CCCc1nc2ccccc2c(=O)[nH]1)c1c(N)n(CC(C)C)c(=O)[nH]c1=O,0.0%,-5.4%,x,-5.9%,x
COc1ccc(C(=O)Nc2ccc3c(c2)CCCN3S(=O)(=O)c2ccc(C)cc2)c(OC)c1,1.2%,5.17µM*,x,5.8µM*,x
O=C(NCc1ccco1)C1CCN(C(=O)c2cc3sccc3n2Cc2ccc(F)cc2)CC1,-6.6%,u,32.5%,u,-18.4%
CC(C)(C)n1cnc2cc(NC(=O)c3cccs3)ccc21,6.2%,23.1µM*,12.8%,u,-11.6%
Cn1c(CN2CCCCC2)nc2cc(NS(=O)(=O)c3ccc(Cl)cc3)ccc21,6.8%,-21.9%,27.0%,u,2.3%
CCCCN(CCCC)C(=S)NC(=O)C(C)(C)C,0.6%,-1.8%,3.16µM*,7.2%,6.31µM*
Cc1ccc(-n2ncc3c(N(C)C)ncnc32)cc1Cl,5.2%,u,x,-23.3%,x
C/C(=N\NC(=S)NC(C)C)c1ccc(Cl)s1,0.0%,5.8µM*,1.12µM*,14.6µM*,u
O=C(NCc1ccccc1)c1ccc(Cl)c(S(=O)(=O)N2CCCC2)c1,-2.0%,18.4µM*,x,-22.9%,x
SMILES,TDP1 block,DT40 TDP1 no CPT,RORg inh,DT40 TDP1 CPT,Gal4-VP16 FLuc
CC(=O)Nc1ccccc1/C=C/c1ccc2c(C)cc(C)c(O)c2n1,0.6%,16.4µM*,7.94µM*,u,7.94µM*
O=C(Nc1nc(-c2ccccn2)cs1)C1CC(=O)N(c2ccc3c(c2)OCCO3)C1 (configuration not stated),2.8%,16.4µM*,10µM*,25.9µM*,u
Cc1ccc(C(=O)Nc2ccc(Nc3ccccc3)cc2)cc1C,x,20.6µM*,x,20.6µM*,x
Cn1c(=O)c2cc(S(=O)(=O)Nc3cc(C(=O)O)cc(C(=O)O)c3)ccc2n(C)c1=O,8.1%,-2.2%,36.8%,-4.5%,0.7%
CC1=C(C(=O)OCCOc2ccccc2)C(c2ccsc2)NC(=O)N1C (configuration not stated),7.9%,20.6µM*,u,u,-2.7%
COc1ccc(-c2nnc(SCC(=O)Nc3nc4ccccc4s3)n2C)cc1,5.7%,-14.0%,-14.1%,0.9%,9.7%
Cc1cc2nc(C(C)(C)C)c(Cc3cccc(Cl)c3)n2c(C)c1Br,x,-23.9%,x,-19.6%,x
CC(C)C(=O)N1CCN(c2ccc(NC(=S)NC(=O)c3cc4ccccc4o3)cc2)CC1,3.5%,-25.5%,5.01µM*,u,u
COc1ccccc1-c1nccc(Nc2ccc(F)cc2)n1,x,u,5.9%,23.1µM*,6.0%
COc1ccc(Nc2nc(N)c(C(=O)c3ccc(OC)cc3)s2)cc1,x,1.64µM*,26.1%,1.64µM*,-0.6%
O=C(O)C1CCCCC1C(=O)Nc1cccc(Br)c1 (configuration not stated),2.82µM*,-11.8%,x,-2.0%,x
Cc1ccc(Nc2c(-c3ccco3)nc3ccc(C)cn23)cc1,2.7%,-22.5%,x,-17.2%,x
CCSC1=NSC2=NC(=O)/C(=C\c3coc4ccccc4c3=O)C(=N)N12,-5.5%,u,39.8%,-0.1%,-7.5%
C=CCn1c(C)cc(C(=O)COc2ccc(C)nc2[N+](=O)[O-])c1C,3.4%,20.6µM*,33.1%,u,-2.9%
Clc1ncc(CN2CCN(c3ccccc3)CC2)s1,0.0%,-5.9%,0.2%,-13.1%,-4.6%
O=C(NCc1cccc(Cl)c1)NCc1noc2ccccc12,0.0%,16.4µM*,x,u,x
COc1ccc(CCNC(=O)c2nc3ncccn3n2)cc1OC,4.3%,16.4µM*,12.8%,u,1.9%
Cc1cccnc1Nc1nc(-c2ccc(O)c(O)c2)cs1,13.7%,3.66µM*,-111.5%,3.26µM*,7.08µM*
CCOc1ccc(S(=O)(=O)c2c(C(=O)c3ccc(CC)cc3)cnc3ccc(C)cc23)cc1,6.8%,23.1µM*,x,u,x
Clc1ccc(CSc2nnc(-c3ccncc3)s2)cc1,0.0%,-23.5%,50.5%,-4.2%,2.8%
Cc1nc2ccccc2c(=O)n1/N=C/c1ccc(OC(F)F)cc1,x,-14.1%,9.9%,14.8%,-0.2%
CCCCN(CC)Cc1c(C)[nH]c2ccccc2c1=O,7.4%,3.4%,-13.0%,2.3%,23.8%
O=S(=O)(NCCc1csc2nc(-c3ccc(Cl)cc3)nn12)c1ccc2c(c1)OCCO2,5.2%,9.2µM*,x,14.6µM*,x
Cc1ccc(-c2cn3nc(N4CCCC(C(=O)NCc5ccccc5F)C4)sc3n2)cc1 (configuration not stated),3.7%,u,x,u,x
Cn1c(NCCO)nc2c1c(=O)n(Cc1ccc(F)cc1)c(=O)n2C,x,-20.9%,-21.7%,2.3%,1.2%
